# Data from PubChem BioAssay (NCATS).
# Results filed as inconclusive are left out. Values without a mark were called inactive. Active and inactive are the calls of the source. Calls follow the shape of the dose curve; as a rule, active = well fitted inhibition curve with a large enough effect; inconclusive = small, poorly fitted or top-dose-only effect; inactive = flat fitted curve, though single readings scatter. Peptide text beside a SMILES is read from it.
# Biological target: Ubiquitin carboxyl-terminal hydrolase 1 (Homo sapiens) (UniProt O94782)
# Sequence (O94782 whole entry, looked up): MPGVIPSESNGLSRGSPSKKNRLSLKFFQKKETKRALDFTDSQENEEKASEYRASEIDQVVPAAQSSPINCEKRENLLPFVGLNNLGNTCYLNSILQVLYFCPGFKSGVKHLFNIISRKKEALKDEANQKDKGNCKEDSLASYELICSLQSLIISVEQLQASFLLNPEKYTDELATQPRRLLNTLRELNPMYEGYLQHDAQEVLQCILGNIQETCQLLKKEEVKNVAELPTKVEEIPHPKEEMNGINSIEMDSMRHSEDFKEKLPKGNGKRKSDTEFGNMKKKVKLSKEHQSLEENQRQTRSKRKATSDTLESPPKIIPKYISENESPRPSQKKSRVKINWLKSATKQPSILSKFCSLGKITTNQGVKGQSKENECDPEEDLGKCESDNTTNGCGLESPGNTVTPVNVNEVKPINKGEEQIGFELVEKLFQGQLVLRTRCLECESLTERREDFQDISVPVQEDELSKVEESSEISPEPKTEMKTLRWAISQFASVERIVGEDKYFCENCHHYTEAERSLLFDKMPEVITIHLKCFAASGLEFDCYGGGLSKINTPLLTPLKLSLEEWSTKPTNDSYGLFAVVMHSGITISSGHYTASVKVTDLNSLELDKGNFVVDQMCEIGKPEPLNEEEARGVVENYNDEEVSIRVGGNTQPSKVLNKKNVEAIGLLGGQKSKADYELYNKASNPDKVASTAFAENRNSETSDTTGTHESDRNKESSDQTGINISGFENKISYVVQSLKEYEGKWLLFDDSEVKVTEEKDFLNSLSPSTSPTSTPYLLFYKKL
# Assay: Inhibitors of USP1/UAF1: Pilot qHTS (AID 504865); also: nearly all actives have a fitted effect of over 35% in size;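 as to activity change, negative = inhibition: rhodamine fluorescence freed from ubiquitin-rhodamine substrate followed over time; top concentration of the series differs between compounds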
# Conditions: purified USP1/UAF1, Ub-rhodamine cleavage fluorescence; series mostly up to 114 µM; activity change, negative = inhibition: at the top concentration
# Description: Deubiquitinating enzymes (DUBs) are a class of enzymes that can cleave isopeptide bond formed between the C-terminal carboxylate of ubiquitin and a lysine side-chain amino group on the target protein. Among them, ubiquitin specific proteases (USPs) constitute the largest DUB family. Human USPs are emerging as promising targets for pharmacological intervention because of their connection to a number of human diseases, including prostate, colon and breast cancer (1, 2), pediatric acute lymphoblastic leukemia (3), and familial cylindromatosis (4). The advantage of inhibiting USPs lies in the potential specificity of therapeutic intervention that can lead to better efficacy and reduce nonspecific side effects.
# In a collaboration between the University of Delaware and the NIH Chemical Genomics Center, a high-throughput screen assay was developed to screen for USP1/UAF1 inhibitors. This miniaturized assay has a fluorescent read-out and is used to screen the NIH Molecular Libraries Small Molecule Repository (MLSMR) in order to identify a small molecule that inhibits USP1.
# NIH Chemical Genomics Center [NCGC]
# NIH Molecular Libraries Probe Centers Network [MLPCN]
# Assay Submitter (PI): Zhihao Zhuang, University of Delaware
# 1. Priolo, C., et al. (2006) The isopeptidase USP2a protects human prostate cancer from apoptosis. Cancer Res 66, 8625-8632
# 2. Popov, N., et al. (2007) The ubiquitin-specific protease USP28 is required for MYC stability. Nat Cell Biol 9, 765-774
# 3. De Pitta, C., et al. (2005) A leukemia-enriched cDNA microarray platform identifies new transcripts with relevance to the biology of pediatric acute lymphoblastic leukemia. Haematologica 90, 890-898
# 4. Kovalenko, A., et al. (2003) The tumour suppressor CYLD negatively regulates NF-kappaB signalling by deubiquitination. Nature 424, 801-805
# 3 microliters of reagents (buffer in columns 3 and 4 as negative control and 1nM USP1/UAF1 complex in columns 1, 2, and 5-48) are dispensed into Greiner black solid bottom 1536-well assay plates. Compounds are then transferred via Kalypsys pin tool equipped with 1536-pin array (10nl slotted pins, V&P Scientific, San Diego, CA). Following an incubation step of 15 min at room temperature, 1ul of Ub-Rho substrate (150nM final concentration) is added to initiate the reaction. The plates are immediately centrifuged at 1000 rpm for 15 seconds, and subsequently transferred to a ViewLux high-throughput CCD imager (PerkinElmer) wherein kinetic measurements of fluorescence are acquired using 480 nm excitation/540 nm emission filter set (6 reads every 60 seconds, see Table 1). All reagents are diluted in an assay buffer consisting of 50mM HEPES (pH 7.8), 0.5mM EDTA, 0.1 mg/ml BSA, 1mM TCEP, and 0.01% Tween-20.
# % is scaled to controls: 0 for no effect and ±100 for the full control effect; potency is read from the fitted curve at half-maximal effect.
SMILES,Potency,"activity change, negative = inhibition"
CCN(CC)C(=S)SSC(=S)N(CC)CC,inactive,–
CNC[C@H](O)c1ccc(O)c(O)c1,inactive,–
CC(S)C(=O)NCC(=O)O (stereo not given),–,-6.41%
COC1=C(OC)C(=O)C(CCCCCCCCCCO)=C(C)C1=O,–,-12.5%
Nc1nc(OCc2ccccc2)c2[nH]cnc2n1,–,-2.24%
COc1c2occc2cc2ccc(=O)oc12,inactive,–
CC(C)(S)[C@@H](N)C(=O)O,–,-5.23%
Nc1nc(Cl)nc2c1ncn2[C@H]1C[C@H](O)[C@@H](CO)O1,–,-5.78%
CN(C)C(=O)COC(=O)Cc1ccc(OC(=O)c2ccc(N=C(N)N)cc2)cc1,–,-6.71%
CCCCc1ccc2nc(NC(=O)OC)[nH]c2c1,–,-12.2% [at 54.9 µM]
O=C(CS(=O)Cc1ccco1)NCC=CCOc1cc(CN2CCCCC2)ccn1 (stereo not given),–,-8.43%
CCN(CC)CCOc1ccc(Cc2ccccc2)cc1,inactive,–
O=c1c(O)c(-c2ccc(O)cc2O)oc2cc(O)cc(O)c12,50.1 µM (active),–
Nc1cccc2c1CN(C1CCC(=O)NC1=O)C2=O (stereo not given),–,-2.94%
CCC(C)(Oc1ccc(C2(c3ccc(OC(C)(CC)C(=O)O)cc3)CCCCC2)cc1)C(=O)O (stereo not given),–,-10.8%
O=c1oc2cc(O)ccc2s1,–,0.0641%
Nc1ccc(S(N)(=O)=O)cc1,inactive,–
CC1(C)NC(=O)N(c2ccc([N+](=O)[O-])c(C(F)(F)F)c2)C1=O,inactive,–
O=C(NCCO[N+](=O)[O-])c1cccnc1,–,-4.98%
NCCCCNCCCN,inactive,–

SMILES,Potency,"activity change, negative = inhibition"
Cc1cc(=O)oc2cc(O)ccc12,–,-6.69% [at 54.9 µM]
CC[C@]1(O)C[C@H]2CN(CCc3c([nH]c4ccccc34)[C@@](C(=O)OC)(c3cc4c(cc3OC)N(C=O)[C@H]3[C@@](O)(C(=O)OC)[C@H](OC(C)=O)[C@]5(CC)C=CCN6CC[C@]43[C@@H]65)C2)C1,–,-10.2%
CC(C)[C@H](N)C(=O)OCCOCn1cnc2c(=O)[nH]c(N)nc21,–,-6.51%
COc1cc(OC)c(C(=O)CCCN2CCCC2)c(OC)c1,–,3.19% [at 54.9 µM]
CCCCCCCCOc1ccccc1C(=O)Nc1ccc(C(=O)OCC[N+](C)(CC)CC)cc1,79.4 µM (active),–
Cc1ccc(C)c(OCCCC(C)(C)C(=O)O)c1,inactive,–
O=C(O)c1cn(-c2ccc(F)cc2)c2cc(N3CCNCC3)c(F)cc2c1=O,–,-10.2%
CC(=O)O[C@H]1C(=O)[C@@]2(C)C([C@H](OC(=O)c3ccccc3)[C@]3(O)C[C@H](OC(=O)[C@H](O)[C@@H](NC(=O)c4ccccc4)c4ccccc4)C(C)=C1C3(C)C)[C@]1(OC(C)=O)CO[C@@H]1C[C@@H]2O (stereo not given in full),–,-2.3%
Oc1ccc2ccccc2c1SSc1c(O)ccc2ccccc12,–,-9.27%
O=C1c2c(O)cc(O)cc2OC(c2ccc(O)c(O)c2)C1O (stereo not given),–,-10.4%
O=P(O)(O)C(O)(Cn1ccnc1)P(=O)(O)O,–,-3.08%
Cn1c(NCCN(CCO)CCCc2ccc([N+](=O)[O-])cc2)cc(=O)n(C)c1=O,–,-11.3%
O=c1ccc2ccc(O)c(O)c2o1,–,4.41%
COC(=O)[C@H](Cc1ccccc1)NC(=O)[C@@H](N)CC(=O)O (H-Asp-Phe-OMe),–,-2.36%
COc1ccc(C2(C#N)CCC(C(=O)O)CC2)cc1OC1CCCC1 (stereo not given),–,-5.53%
CC1(C)C(=O)N(CCN2CCC(C(=O)c3ccc(F)cc3)CC2)c2ccccc21,–,-7.51%
CNC[C@@H](O)[C@@H](O)[C@H](O)[C@H](O)CO,–,-2.57%
Cc1nc(Nc2ncc(C(=O)Nc3c(C)cccc3Cl)s2)cc(N2CCN(CCO)CC2)n1,–,-11.9%
CCC[C@@H]1C[C@@H](C(=O)N[C@@H]([C@H]2O[C@H](SC)[C@H](O)[C@@H](O)[C@H]2O)[C@@H](C)O)N(C)C1,–,2.76%
O=C(O)c1cc(=O)c2c(OCC(O)COc3cccc4oc(C(=O)O)cc(=O)c34)cccc2o1,inactive,–
